Test results reported in PubChem BioAssay (NCATS).
Results filed as inconclusive are left out. Where a call stands in place of a potency, no number is given. Calls of active or inactive are those of the source. Calls follow the shape of the dose curve; as a rule, active = well fitted inhibition curve with a large enough effect; inconclusive = small, poorly fitted or top-dose-only effect; inactive = flat fitted curve, though single readings scatter. Square brackets hold non-standard residues; d marks the D form. Peptide text beside a SMILES is read from it. PhLac = O=C(O)[CH](O)Cc1ccccc1; NMeV = CN[CH](C(=O)O)C(C)C

system: CRL-7250; assay: qHTS assay to identify novel small-molecules to repurpose for Merkel cell carcinoma treatment (AID 1296009); details: MCC and control cell lines, CellTiter-Glo viability, 72 h; series mostly up to 92 µM; also: nearly all actives have a fitted effect of over 60% in size
How it was run: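 Cell viability measured by CellTiter-Glo following 72 hr compound treatment at 37 degree celsius, with NPC and MIPE libraries tested in 8- and 11-point concentration series.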

Structure (SMILES) | Potency
OC[C@H]1O[C@@H](OCc2ccccc2)[C@H](O[C@@H]2OC[C@@H](O)[C@H](O)[C@H]2O)[C@@H](O)[C@@H]1O | inactive
Clc1ccc2c(c1)C1=NCCN1c1c(-c3noc(C4CC4)n3)ncn1-2 | inactive
O=S(=O)(c1ccccc1)N(CC(F)(F)F)c1ccc(C(O)(C(F)(F)F)C(F)(F)F)cc1 | inactive
CC1CC(=O)C2=C(O1)OC1(C)CCC3C(C)(C)C4OC4C(=O)C3(C)C1C2 (stereo not given) | inactive
CC1CCC2(NC1)OC1C(=O)C3C4CCC5CC(O[C@@H]6O[C@H](CO)[C@@H](O)[C@H](O)[C@H]6O[C@@H]6O[C@@H](C)[C@H](O)[C@@H](O)[C@H]6O)CCC5(C)C4CCC3(C)C1C2C (stereo not given in full) | inactive
COc1ccc(C2Oc3c(OC)cc(CCCO)cc3C2COC2OC(CO)C(O)C(O)C2O)cc1OC (stereo not given) | inactive
CC(C)C(C(=O)N1CCCC1C(=O)O)N(C)C(=O)C(O)Cc1ccccc1 (stereo not given) (H-[PhLac]-[NMeV]-Pro-OH; configuration not given here) | inactive
O=S(=O)(O)c1ccc(Nc2ncnc3c2ncn3[C@@H]2O[C@H](CO)[C@@H](O)[C@H]2O)cc1 | inactive
O=C(O)CCc1cccc(O[C@@H]2O[C@H](CO)[C@@H](O)[C@H](O)[C@H]2O)c1O | inactive
CCC(O)(C(=O)OCc1ccccc1NC(=O)CCC(=O)O)C(C)O (stereo not given) | inactive
C=C1C(=O)OC2CC(C)=C(C(C)CCCO)C(O)C12 (stereo not given) | inactive
CC(C)(C)c1ccc(C(=O)Nc2cn3cc(-n4ccnc4)ccc3n2)cc1 | inactive
O=c1c2cccnc2n(-c2cccc([N+](=O)[O-])c2)c(=O)n1Cc1ccncc1 | inactive
Clc1ncoc1-c1c[nH]c2ccccc12 | inactive
CC(=O)O[C@H]1C[C@@]2(C)[C@@H](C[C@@H](O)[C@H]3[C@@]4(C)CC[C@@H](O)[C@@H](C)[C@@H]4CC[C@@]32C)/C1=C(\CCC=C(C)C)C(=O)O | inactive
O=C(NCc1ccc(OC(F)(F)F)cc1)C1c2ccccc2C(=O)N1C1CCOCC1 (stereo not given) | inactive
C=C(C(=O)OC)C1C(O)CC2(C)C(=O)CCC(O)(CO)C2C1O (stereo not given) | inactive
COC1OC(O)C2(CCC3(O2)C(C)CC2OC(=O)C4(C)CCCC3(C)C24)C1O (stereo not given) | inactive

Structure (SMILES) | Potency
Cn1c2ccc(NC(=O)c3ccccc3)cc2c(=O)n2nc(C(=O)O)cc12 | inactive
CC(C)c1c(O)ccc2c1CC[C@H]1C(C)(C)CCC[C@]21C | inactive
COC(=O)C1=CO[C@@H](O[C@@H]2O[C@H](CO)[C@@H](O)[C@H](O)[C@H]2O)[C@H]2[C@@H]1[C@H](O)C[C@]2(C)O | inactive
Cc1c(C(=O)NCc2cccnc2)nn(-c2ccc(Cl)cc2Cl)c1-c1ccc(Cl)cc1 | inactive
COC1C=C(C)C(O)(CO)C2(C)CCCC(C)(C)C12 (stereo not given) | inactive
COc1ccc(/C=C/C(N)=O)cc1OC | inactive
CC1C(=O)CC2C3C(O)CC(C(=O)O)C12CC3(C)C (stereo not given) | inactive
CC(=O)OC[C@@]12[C@H](O)C[C@@H](C)[C@]3(C[C@@H](c4ccoc4)OC3=O)[C@H]1C[C@H](O)C[C@]21CO1 | inactive
COc1cc(/C=C/C(=O)O[C@H]2[C@@H]3C=CO[C@@H](O[C@@H]4O[C@H](CO)[C@@H](O)[C@H](O)[C@H]4O)[C@@H]3[C@@]3(CO)O[C@@H]23)ccc1O | inactive
COc1c2c(c(C)c3c1C(=O)OC3)O[C@@]1(C)CC(O)C(C(C)(C)O)[C@](C)(CCC(=O)O)[C@H]1C2 (stereo not given in full) | inactive
Cc1ncc([N+](=O)[O-])n1C[C@H](O)CN1CCOCC1 | inactive
C[C@H](NC(c1cccc(C[P+](=O)O)c1)[C@H](C)O)c1ccc(Cl)c(Cl)c1 (stereo not given in full) | inactive
COC(=O)c1cc(OC)c(O[C@@H]2O[C@@H](C)[C@H](O)[C@@H](O)[C@H]2O)c(OC)c1 | inactive
C[C@@H]1CCC2C(C)(C)[C@H](O)CC[C@]2(C)[C@@]12Cc1c(O)cc3c(c1O2)CN([C@@H](CCC(=O)O)C(=O)O)C3=O (stereo not given in full) | inactive
C=C1CCC2[C@@](C)(C=O)CCC[C@]2(C)[C@H]1CC/C(C)=C/CO (stereo not given in full) | inactive
CC1=C2C(=O)C=C(CO[C@@H]3O[C@H](CO)[C@@H](O)[C@H](O)[C@H]3O)[C@@H]2[C@H]2OC(=O)[C@H](C)[C@@H]2[C@@H](O)C1 | inactive
OCC1=CC[C@@H]2C=CO[C@@H](O[C@@H]3O[C@H](CO)[C@@H](O)[C@H](O)[C@H]3O)[C@H]12 | inactive
